# Results taken from PubChem BioAssay (Tox21).
# Inconclusive results are not listed. Unmarked numbers belong to inactive results. Active and inactive are the calls of the source. Calls follow the shape of the dose curve; as a rule, active = well fitted inhibition curve with a large enough effect in the repeat runs; inconclusive = weak or mixed curves; inactive = no such curve, though single readings can be large or run the other way.
# Biological target: Estrogen receptor (Homo sapiens) (UniProt P03372)
# Sequence (P03372 whole entry, looked up): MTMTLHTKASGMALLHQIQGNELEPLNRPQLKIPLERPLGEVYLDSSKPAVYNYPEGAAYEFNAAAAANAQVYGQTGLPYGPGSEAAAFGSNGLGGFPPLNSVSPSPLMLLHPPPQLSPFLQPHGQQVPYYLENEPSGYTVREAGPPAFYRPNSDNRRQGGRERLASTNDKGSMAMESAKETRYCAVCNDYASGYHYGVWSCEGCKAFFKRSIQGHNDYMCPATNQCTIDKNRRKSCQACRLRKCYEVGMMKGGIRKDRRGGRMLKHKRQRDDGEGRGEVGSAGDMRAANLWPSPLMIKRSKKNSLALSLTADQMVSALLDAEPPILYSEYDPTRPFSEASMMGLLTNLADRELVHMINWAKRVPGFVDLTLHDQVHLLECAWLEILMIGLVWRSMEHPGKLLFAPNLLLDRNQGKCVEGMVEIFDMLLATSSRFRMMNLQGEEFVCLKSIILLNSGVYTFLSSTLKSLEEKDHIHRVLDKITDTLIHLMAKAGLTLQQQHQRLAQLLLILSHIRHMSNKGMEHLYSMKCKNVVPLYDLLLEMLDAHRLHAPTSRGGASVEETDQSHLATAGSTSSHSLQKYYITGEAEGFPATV
# Experiment: qHTS assay to identify small molecule antagonists of the estrogen receptor alpha (ER-alpha) signaling pathway using the BG1 cell line in the presence of 0.1 nM 17-beta-estradiol (AID 1259244); also: nearly all actives have a fitted effect of over 50% in size
# Settings: VM7Luc4E2 (BG1) ERE-luciferase, antagonist mode, 0.1 nM E2, 22 h; series mostly up to 92.4 µM; activity change, negative = inhibition: at the top concentration
# Source text: National Center for Advancing Translational Sciences [NCATS]
# NIH Chemical Genomics Center [NCGC]
# U.S. Environmental Protection Agency [EPA]
# National Institutes of Environmental Health Sciences [NIEHS]
# National Toxicology Program [NTP]
# U.S. Food and Drug Administration [FDA]
# Estrogen receptor (ER), a member of the nuclear hormone receptor plays an important role in development, metabolic homeostasis and reproduction. Two subtypes of ER, ER-alpha and ER-beta, have similar expression patterns with some uniqueness in both types. Endocrine disrupting chemicals (EDCs) and their interactions with steroid hormone receptors like ER causes disruption of normal endocrine function. Therefore, it is important to understand the effect of environmental chemicals in ER signaling pathway. For identifying ER antagonists, VM7Luc4E2 cell line was used to screen against Tox21 compound libraries.
# VM7Luc4E2 cell line (provided by Denison MS, University of California) endogenously express full-length ER-alpha and is stably transfected with a plasmid containing four estrogen responsive elements (ERE) upstream of a luciferase reporter gene. The current screening for identification of ER-alpha inhibitors against Tox21 compound libraries used lower concentration (0.1 nM) of 17beta-Estradiol as a stimulator.
# Tox21 Assay Protocol Summary:
# VM7Luc4E2 cells were cultured in phenol red free assay medium containing 10% charcoal stripped FBS for 5 days prior to the assay. The cells were dispensed at 4,000 cells/well in 4 uL of assay medium into white wall/solid-bottom 1536-well plates (Corning Life Sciences, Corning, NY) using a Multidrop Combi (ThermoFisher Scientific, Waltham, MA) dispenser. After the assay plates were incubated at 37C and 5% CO2 for 24 hr, 23 nL of compounds dissolved in DMSO, positive controls or DMSO only was transferred to the assay plates by a Pintool station (Kalypsys, San Diego, CA). The transfer of compounds was followed by the addition of 1 uL of 0.1 nM (final concentration) agonist (17beta-Estradiol)/assay medium using a Flying Reagent Dispenser (FRD, Aurora Discovery, San Diego, CA). The plates were incubated at 37C and 5% CO2 for 22 hr. For luciferase reporter gene assay, 4 uL of ONE-Glo reagent (Promega Corporation, Madison, WI) was added to each well using the FRD and after 30 min incubation at room temperature luminescence intensity was measured using ViewLux plate reader (PerkinElmer, Shelton, CT).
# % is scaled to controls: 0 for no effect and ±100 for the full control effect; potency is read from the fitted curve at half-maximal effect.
Structure (SMILES),"activity change, negative = inhibition",Potency
CN(C)CCN1C(=O)c2ccccc2N(C)c2ccccc21,-27.9% [at 42.5 µM],–
OCCN1CCN(CCCN2c3ccccc3Sc3ccc(Cl)cc32)CC1,1.3% [at 42.5 µM],–
O=[N+]([O-])c1cc(C2CCCCC2)c(O)c([N+](=O)[O-])c1,–,7.67 µM (active)
CCC(=O)OC,1.81%,–
CCCCN(CCN(CCCC)C(=O)N1CCOCC1)C(=O)N1CCOCC1,6.07% [at 42.5 µM],–
CCOc1ccccc1O[C@H](c1ccccc1)[C@H]1CNCCO1,2.83% [at 42.5 µM],–
CC1(C)S[C@@H]2[C@H](NC(=O)C(c3ccccc3)S(=O)(=O)O)C(=O)N2[C@H]1C(=O)O (stereo not given in full),5.37% [at 42.5 µM],–
CCC(C)COC(C)=O (stereo not given),0%,–
O=C(O)CCc1nc(-c2ccccc2)c(-c2ccccc2)o1,-5.01% [at 42.5 µM],–
C=C1C[C@@]23CC[C@H]4[C@@](C)(CCC[C@@]4(C)C(=O)O[C@@H]4O[C@H](CO)[C@@H](O)[C@H](O)[C@H]4O)[C@@H]2CC[C@]1(O[C@@H]1O[C@H](CO)[C@@H](O)[C@H](O[C@@H]2O[C@H](CO)[C@@H](O)[C@H](O)[C@H]2O)[C@H]1O[C@@H]1O[C@H](CO)[C@@H](O)[C@H](O)[C@H]1O)C3,9.4%,–
CCCCCCCCCI,23.7%,–
C1C[C@@H]2[C@H]3CC[C@H](C3)[C@@H]2C1,9.4%,–
N#CCc1ccc(Cl)cc1Cl,1.01%,–
CC(CN(C)C)C(C)(O)Cc1ccc(Cl)cc1 (stereo not given),2.37% [at 42.5 µM],–
CC=C(Cl)Cl,0%,–
CC(C)(C)CC(=O)OCC(=O)[C@@]1(O)CC[C@H]2[C@@H]3CCC4=CC(=O)C=C[C@]4(C)[C@H]3[C@@H](O)C[C@@]21C,-11% [at 42.5 µM],–
COC(=O)C1=C(C)NC(C)=C(C(=O)O[C@@H]2CCCN(Cc3ccccc3)C2)[C@@H]1c1cccc([N+](=O)[O-])c1,-5.66% [at 42.5 µM],–
Oc1cccc(O)c1O,-11.8%,–
C[C@@H]1CC(=O)NN=C1c1ccc(NN=C(C#N)C#N)cc1,-13.7% [at 42.5 µM],–
CCn1cc(C(=O)O)c(=O)c2cc(F)c(N3CCNCC3)cc21,-3.59% [at 42.5 µM],–

Structure (SMILES),"activity change, negative = inhibition",Potency
CN1C(=O)N(c2ccccc2Br)Cc2cnc(Nc3ccc4c(c3)OCC(CO)O4)nc21 (stereo not given),–,48.6 µM (active)
CCCCOc1ccc(OCCCN2CCOCC2)cc1,12.9% [at 42.5 µM],–
CC(=O)N/N=C/c1ccc([N+](=O)[O-])o1,47% [at 42.5 µM],–
N#[N+]c1ccc2c(S(=O)(=O)[O-])cccc2c1O,-6.23%,–
Cc1ccc(Cl)c(Nc2ccccc2C(=O)O)c1Cl,2.17% [at 42.5 µM],–
CC1(C)[C@H](C(=O)O)N2C(=O)C[C@H]2S1(=O)=O,9.1% [at 42.5 µM],–
CC1(C)O[C@@H]2C[C@H]3[C@@H]4C[C@H](F)C5=CC(=O)C=C[C@]5(C)[C@H]4[C@@H](O)C[C@]3(C)[C@]2(C(=O)CO)O1,-1% [at 42.5 µM],–
CCCCCCCC/C=C\CCCCCCCCCCCC(=O)O,2.79%,–
CC(C)=CCC1C(=O)N(c2ccccc2)N(c2ccccc2)C1=O,7.58% [at 42.5 µM],–
O=C(/C=C/c1ccccc1)OCCc1ccccc1,65.7%,–
CCN(CC)CCNC(=O)COc1ccc(OC)cc1,-1.06% [at 42.5 µM],–
O=C(Cn1ccnc1[N+](=O)[O-])NCCO,14.8% [at 42.5 µM],–
CC(C)=CCC/C(C)=C/CC/C(C)=C/C(=O)OCC(=O)[C@@]1(O)CC[C@H]2[C@@H]3CCC4=CC(=O)C=C[C@]4(C)[C@H]3[C@@H](O)C[C@@]21C,–,26.6 µM (active)
O=c1[nH]ncc2ccccc12,0%,–
CCCCCCCCCCC(=O)O,1.44%,–
CN1CC(=O)N2[C@H](c3ccc4c(c3)OCO4)c3[nH]c4ccccc4c3C[C@@H]2C1=O,3.47% [at 42.5 µM],–
N#CCCN(CCO)CCO,-1.7%,–
C=C(C)CCCC(C)CCO (stereo not given),-0.465%,–
CC(C)C[C@H](NC(=O)[C@H](CCc1ccccc1)NC(=O)CN1CCOCC1)C(=O)N[C@@H](Cc1ccccc1)C(=O)N[C@@H](CC(C)C)C(=O)[C@@]1(C)CO1,–,0.168 µM (active)
CCC1(CO)COCOC1,-0.603%,–
